1 sequence from PMC7862700, “An all-to-all approach to the identification of sequence-specific readers for epigenetic DNA modifications on cytosine” can be followed below.

Holding throughout (assay): DAPPL (digital affinity profiling via proximity ligation, sequencing); 10 mM Tris-HCl pH 7.5, 50 mM NaCl, 1 mM DTT, 4% glycerol, room temperature, 30 min; GST-TFs on glutathione beads, 16-mer random dsDNA library, 0.1% formaldehyde crosslink after washing; high values mean tight binding
What all share (settings): protein: recombinant; tags: N-terminal GST; dsDNA, one strand shown

Test [1] addresses T1, ELK1 (Homo sapiens, UniProt P19419 1-428).
T1 sequence: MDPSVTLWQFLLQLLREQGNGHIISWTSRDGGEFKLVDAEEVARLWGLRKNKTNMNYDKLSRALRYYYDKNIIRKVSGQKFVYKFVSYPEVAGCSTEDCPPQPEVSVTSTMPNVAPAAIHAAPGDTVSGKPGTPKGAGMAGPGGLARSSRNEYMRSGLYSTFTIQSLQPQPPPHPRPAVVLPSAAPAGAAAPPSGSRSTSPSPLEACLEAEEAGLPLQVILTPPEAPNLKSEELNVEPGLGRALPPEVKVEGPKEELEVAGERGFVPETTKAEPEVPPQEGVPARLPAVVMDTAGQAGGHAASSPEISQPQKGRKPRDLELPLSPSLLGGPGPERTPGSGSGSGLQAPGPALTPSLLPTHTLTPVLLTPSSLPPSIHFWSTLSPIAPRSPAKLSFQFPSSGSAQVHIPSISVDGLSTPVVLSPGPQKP
In outline: (§1)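 The binding signal reported is, for every hexamer, its read frequency for a factor over its read frequency for the tag-only sample. Reads came from pools of yeast-expressed, GST-fused human transcription factors on glutathione beads, barcoded with DNA and mixed with that sample, which were incubated with 200 nmole of a random double-stranded 16-mer DNA library in Tris/NaCl/DTT/glycerol buffer at room temperature for 30 min. After washing, the pools were crosslinked with 0.1% formaldehyde, proximity-ligated with BsaI/T4 ligase for 1 h at 37 °C, PCR-amplified and sequenced on an Illumina NextSeq500.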

The target of test [2] is T2, GABPA (Homo sapiens, UniProt Q06546 1-454).
T2 sequence: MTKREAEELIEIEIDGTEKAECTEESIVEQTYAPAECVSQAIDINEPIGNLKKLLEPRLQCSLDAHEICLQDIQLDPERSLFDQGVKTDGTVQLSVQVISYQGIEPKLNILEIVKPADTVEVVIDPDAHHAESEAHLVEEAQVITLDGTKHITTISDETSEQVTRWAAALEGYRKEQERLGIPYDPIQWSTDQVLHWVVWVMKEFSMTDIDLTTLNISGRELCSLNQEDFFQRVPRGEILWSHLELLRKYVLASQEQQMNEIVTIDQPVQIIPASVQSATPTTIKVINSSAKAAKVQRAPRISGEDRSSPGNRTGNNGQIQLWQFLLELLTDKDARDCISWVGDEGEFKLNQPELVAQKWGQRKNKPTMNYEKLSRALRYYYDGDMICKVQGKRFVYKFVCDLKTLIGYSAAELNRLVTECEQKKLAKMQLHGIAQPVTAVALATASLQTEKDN
In a few lines:
as §1

Test [3] deals with T3, ERG (Homo sapiens, UniProt P11308 1-479).
T3 sequence: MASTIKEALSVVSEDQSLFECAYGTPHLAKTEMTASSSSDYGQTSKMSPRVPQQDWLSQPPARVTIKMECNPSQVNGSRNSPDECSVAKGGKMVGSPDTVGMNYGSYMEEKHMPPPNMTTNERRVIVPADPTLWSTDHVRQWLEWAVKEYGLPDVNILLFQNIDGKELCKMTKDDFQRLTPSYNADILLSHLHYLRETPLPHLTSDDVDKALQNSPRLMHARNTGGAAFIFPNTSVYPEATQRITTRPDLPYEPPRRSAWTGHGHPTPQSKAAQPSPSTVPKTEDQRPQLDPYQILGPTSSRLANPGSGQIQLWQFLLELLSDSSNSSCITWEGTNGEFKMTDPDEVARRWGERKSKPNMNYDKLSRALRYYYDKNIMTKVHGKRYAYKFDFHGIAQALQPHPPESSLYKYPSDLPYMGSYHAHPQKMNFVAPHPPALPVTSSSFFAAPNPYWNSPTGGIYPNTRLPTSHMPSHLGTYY
In outline: as §1

In test [4] the target is ELF1 (Homo sapiens, UniProt P32519 1-619). In outline: as §1
In test [5] the target is T4, EHF (Homo sapiens, UniProt Q9NZC4 1-300).
T4 sequence: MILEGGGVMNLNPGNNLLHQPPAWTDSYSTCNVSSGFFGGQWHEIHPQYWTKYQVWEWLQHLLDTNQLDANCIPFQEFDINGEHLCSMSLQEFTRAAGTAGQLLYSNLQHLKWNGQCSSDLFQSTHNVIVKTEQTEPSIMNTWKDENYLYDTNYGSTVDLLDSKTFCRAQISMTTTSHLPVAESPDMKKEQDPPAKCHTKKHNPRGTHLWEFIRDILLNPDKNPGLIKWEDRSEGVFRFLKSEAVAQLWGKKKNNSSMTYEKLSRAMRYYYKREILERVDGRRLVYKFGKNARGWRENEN
In a few lines: as §1

The target in test [6] is SPIB (Homo sapiens, UniProt Q01892 1-262). In outline: as §1
Test [7] has as its target ETV5 (Homo sapiens, UniProt P41161 1-510). In a few lines:
as §1

Test [8] concerns the target T5, ELK4 (Homo sapiens, UniProt P28324-2 1-405).
T5 sequence: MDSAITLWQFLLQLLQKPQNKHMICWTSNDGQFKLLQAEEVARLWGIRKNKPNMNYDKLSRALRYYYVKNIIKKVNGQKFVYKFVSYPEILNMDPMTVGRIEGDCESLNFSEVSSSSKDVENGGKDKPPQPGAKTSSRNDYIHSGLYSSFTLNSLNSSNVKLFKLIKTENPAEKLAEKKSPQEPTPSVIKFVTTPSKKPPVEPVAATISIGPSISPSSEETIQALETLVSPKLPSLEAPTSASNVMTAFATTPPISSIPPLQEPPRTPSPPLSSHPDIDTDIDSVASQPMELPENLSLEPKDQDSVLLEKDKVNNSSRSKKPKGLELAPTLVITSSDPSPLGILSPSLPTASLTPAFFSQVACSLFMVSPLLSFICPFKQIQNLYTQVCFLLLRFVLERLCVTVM
In a few lines: as §1

The target in test [9] is T6, ELF3 (Homo sapiens, UniProt P78545 1-371).
T6 sequence: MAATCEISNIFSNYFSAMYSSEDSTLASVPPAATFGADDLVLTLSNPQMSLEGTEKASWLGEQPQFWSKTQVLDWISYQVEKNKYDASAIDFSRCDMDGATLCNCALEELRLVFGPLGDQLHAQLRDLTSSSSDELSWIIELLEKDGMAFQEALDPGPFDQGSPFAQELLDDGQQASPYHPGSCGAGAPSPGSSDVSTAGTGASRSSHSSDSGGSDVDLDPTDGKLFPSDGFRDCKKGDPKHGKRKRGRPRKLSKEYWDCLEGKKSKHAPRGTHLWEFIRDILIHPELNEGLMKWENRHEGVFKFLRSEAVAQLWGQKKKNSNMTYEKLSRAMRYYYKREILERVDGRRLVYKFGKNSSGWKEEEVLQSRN
In a few lines: as §1

The target of test [10] is ETV1 (Homo sapiens, UniProt P50549 1-477). In a few lines:
as §1

For test [11], the target named is T7, ERF (Homo sapiens, UniProt P50548 1-548).
T7 sequence: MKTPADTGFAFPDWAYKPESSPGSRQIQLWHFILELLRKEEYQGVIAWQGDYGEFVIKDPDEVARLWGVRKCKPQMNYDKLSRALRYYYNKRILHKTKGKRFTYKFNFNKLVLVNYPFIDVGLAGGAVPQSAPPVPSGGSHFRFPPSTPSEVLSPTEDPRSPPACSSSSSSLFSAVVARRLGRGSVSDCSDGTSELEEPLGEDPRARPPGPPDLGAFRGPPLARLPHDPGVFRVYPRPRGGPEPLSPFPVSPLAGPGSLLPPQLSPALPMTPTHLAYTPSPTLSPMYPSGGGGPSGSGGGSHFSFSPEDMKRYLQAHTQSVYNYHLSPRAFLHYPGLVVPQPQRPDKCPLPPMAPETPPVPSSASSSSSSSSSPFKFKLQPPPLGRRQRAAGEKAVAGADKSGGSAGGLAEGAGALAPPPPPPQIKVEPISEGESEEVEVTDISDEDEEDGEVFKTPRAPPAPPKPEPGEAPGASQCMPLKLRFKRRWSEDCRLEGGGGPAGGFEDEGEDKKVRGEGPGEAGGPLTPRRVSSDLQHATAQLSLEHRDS
In outline:
as §1

Test [12] has as its target T8, ETV3L (Homo sapiens, UniProt Q6ZN32 1-361).
T8 sequence: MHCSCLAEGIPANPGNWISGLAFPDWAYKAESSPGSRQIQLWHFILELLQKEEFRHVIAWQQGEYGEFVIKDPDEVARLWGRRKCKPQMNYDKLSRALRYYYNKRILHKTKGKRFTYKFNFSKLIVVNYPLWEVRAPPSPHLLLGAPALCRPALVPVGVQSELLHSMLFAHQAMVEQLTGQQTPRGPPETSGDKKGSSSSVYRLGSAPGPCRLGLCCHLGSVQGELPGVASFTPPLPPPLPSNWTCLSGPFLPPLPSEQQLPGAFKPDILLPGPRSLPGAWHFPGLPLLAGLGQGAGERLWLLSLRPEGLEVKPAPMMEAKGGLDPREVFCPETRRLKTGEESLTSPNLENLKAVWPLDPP
In a few lines:
as §1

For test [13], the target named is T9, SPDEF (Homo sapiens, UniProt O95238 1-335).
T9 sequence: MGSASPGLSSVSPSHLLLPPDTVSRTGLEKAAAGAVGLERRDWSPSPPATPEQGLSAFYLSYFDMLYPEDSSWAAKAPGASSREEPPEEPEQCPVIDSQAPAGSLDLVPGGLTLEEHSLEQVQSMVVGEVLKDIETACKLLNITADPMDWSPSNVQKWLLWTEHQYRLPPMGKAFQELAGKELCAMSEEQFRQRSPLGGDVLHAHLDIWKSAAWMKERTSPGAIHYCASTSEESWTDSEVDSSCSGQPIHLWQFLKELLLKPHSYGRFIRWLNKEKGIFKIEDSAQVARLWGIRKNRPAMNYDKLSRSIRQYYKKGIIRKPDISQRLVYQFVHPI
In a few lines: as §1

The target of test [14] is T10, ETV7 (Homo sapiens, UniProt Q9Y603 1-341).
T10 sequence: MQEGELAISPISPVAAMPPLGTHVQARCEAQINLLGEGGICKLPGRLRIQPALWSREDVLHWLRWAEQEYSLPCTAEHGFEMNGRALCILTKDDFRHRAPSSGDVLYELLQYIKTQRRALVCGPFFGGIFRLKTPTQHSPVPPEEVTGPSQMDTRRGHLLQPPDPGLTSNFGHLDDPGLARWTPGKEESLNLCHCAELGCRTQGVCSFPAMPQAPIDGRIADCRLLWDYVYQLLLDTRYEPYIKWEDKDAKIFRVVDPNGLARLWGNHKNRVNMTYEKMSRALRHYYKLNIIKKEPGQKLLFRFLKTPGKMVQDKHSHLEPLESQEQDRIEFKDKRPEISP
In a few lines:
as §1

Test [15] has as its target ETV6 (Homo sapiens, UniProt P41212 1-452). In outline:
as §1

Sequence of ETV5 (P41161 whole entry): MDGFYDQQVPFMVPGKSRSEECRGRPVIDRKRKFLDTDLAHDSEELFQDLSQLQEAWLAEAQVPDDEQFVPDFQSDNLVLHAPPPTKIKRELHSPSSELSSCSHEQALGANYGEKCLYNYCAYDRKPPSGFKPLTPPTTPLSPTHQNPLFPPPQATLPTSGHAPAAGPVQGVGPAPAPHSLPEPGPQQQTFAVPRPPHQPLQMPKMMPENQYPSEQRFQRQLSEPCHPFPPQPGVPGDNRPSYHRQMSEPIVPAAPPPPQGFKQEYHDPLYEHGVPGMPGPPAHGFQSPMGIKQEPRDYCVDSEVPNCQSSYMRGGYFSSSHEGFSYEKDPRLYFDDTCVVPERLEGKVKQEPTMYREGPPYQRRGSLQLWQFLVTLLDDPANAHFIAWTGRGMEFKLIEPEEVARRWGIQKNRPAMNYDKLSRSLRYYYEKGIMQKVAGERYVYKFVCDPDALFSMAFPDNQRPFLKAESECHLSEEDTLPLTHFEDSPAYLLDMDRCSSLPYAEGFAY
Sequence of ETV1 (P50549 whole entry): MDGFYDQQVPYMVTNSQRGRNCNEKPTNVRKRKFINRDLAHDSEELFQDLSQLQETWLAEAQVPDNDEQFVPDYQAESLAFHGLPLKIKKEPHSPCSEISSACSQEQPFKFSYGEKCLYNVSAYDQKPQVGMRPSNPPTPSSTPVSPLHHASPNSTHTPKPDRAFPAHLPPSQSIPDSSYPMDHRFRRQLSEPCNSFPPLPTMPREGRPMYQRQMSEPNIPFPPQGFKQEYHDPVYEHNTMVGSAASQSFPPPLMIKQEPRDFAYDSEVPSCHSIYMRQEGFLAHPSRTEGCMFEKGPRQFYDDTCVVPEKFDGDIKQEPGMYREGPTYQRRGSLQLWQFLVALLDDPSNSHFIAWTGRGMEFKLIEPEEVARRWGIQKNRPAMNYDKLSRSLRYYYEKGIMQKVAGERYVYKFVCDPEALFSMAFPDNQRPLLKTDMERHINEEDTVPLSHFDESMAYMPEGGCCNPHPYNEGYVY
Sequence of ETV6 (P41212 whole entry): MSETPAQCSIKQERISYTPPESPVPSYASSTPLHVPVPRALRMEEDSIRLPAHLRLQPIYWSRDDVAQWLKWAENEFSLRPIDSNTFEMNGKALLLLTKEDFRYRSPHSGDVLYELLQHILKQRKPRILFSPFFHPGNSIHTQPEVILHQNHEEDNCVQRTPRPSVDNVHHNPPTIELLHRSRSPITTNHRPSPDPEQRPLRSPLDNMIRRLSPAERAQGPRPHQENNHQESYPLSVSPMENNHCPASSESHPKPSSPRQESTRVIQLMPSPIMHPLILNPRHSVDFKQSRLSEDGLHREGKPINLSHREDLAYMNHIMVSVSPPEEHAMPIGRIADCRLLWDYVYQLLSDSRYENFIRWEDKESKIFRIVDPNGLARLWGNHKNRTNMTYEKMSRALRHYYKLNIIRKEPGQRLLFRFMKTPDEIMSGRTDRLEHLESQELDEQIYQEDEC
Sequence of ELF1 (P32519 whole entry): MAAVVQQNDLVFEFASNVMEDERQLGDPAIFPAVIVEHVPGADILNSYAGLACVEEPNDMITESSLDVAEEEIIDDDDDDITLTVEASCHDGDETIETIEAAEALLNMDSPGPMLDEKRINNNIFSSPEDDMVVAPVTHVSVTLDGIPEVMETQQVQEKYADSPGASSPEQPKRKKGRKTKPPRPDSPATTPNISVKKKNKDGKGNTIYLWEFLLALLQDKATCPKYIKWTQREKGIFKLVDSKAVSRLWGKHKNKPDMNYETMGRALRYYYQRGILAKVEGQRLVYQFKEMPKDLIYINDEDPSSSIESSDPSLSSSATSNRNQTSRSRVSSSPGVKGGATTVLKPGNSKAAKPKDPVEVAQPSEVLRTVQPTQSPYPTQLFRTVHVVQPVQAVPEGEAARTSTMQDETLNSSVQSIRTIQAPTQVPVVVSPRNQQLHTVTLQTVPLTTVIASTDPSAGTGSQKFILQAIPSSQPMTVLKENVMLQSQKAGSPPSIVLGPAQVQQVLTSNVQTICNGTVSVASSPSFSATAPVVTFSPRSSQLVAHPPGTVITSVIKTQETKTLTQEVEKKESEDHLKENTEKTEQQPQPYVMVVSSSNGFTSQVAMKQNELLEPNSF
Sequence of SPIB (Q01892 whole entry): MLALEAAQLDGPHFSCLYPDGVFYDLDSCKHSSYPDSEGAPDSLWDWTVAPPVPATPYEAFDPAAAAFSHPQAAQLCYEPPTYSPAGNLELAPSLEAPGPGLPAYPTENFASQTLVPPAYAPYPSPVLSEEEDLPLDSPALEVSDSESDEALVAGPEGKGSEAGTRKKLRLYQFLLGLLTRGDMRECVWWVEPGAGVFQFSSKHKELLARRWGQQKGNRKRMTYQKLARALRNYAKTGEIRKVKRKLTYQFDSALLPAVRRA

With CGAATC, the binding signal was 1.01 fold enrichment (6-mer frequency, TF over GST control) in [1]; 1.14 fold enrichment (6-mer frequency, TF over GST control) in [2]; 1.05 fold enrichment (6-mer frequency, TF over GST control) in test [3]; 1 fold enrichment (6-mer frequency, TF over GST control) in test [4]; 1.06 fold enrichment (6-mer frequency, TF over GST control) in test [5]; 1.13 fold enrichment (6-mer frequency, TF over GST control) in test [6]. The binding signal is 1.07 fold enrichment (6-mer frequency, TF over GST control) in test [7]; 1.09 fold enrichment (6-mer frequency, TF over GST control) in test [8]; 1.11 fold enrichment (6-mer frequency, TF over GST control) in [9]; 1.02 fold enrichment (6-mer frequency, TF over GST control) in test [10]; 1.15 fold enrichment (6-mer frequency, TF over GST control) in test [11]; 1 fold enrichment (6-mer frequency, TF over GST control) in test [12]. In addition, the binding signal in test [13] was 1.12 fold enrichment (6-mer frequency, TF over GST control); in [14], 1.02 fold enrichment (6-mer frequency, TF over GST control); in test [15], 1.01 fold enrichment (6-mer frequency, TF over GST control).
